From the supplement of paper PMC8975748
Structures can show the parent of a compound that is named as a salt.

System: Saccharomyces cerevisiae BY4741 SeMeCo community
Assay: z-score of subpopulation abundance vs DMSO median, subpopulation auxotrophic for HLUM; higher = larger share of this subpopulation than in DMSO controls
Conditions: 10 µM; 24 h; SM minimal medium; subpopulation (auxotrophy): HLUM
Description: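 Fluorescent four-plasmid SeMeCo (self-establishing metabolically cooperating S. cerevisiae BY4741 community; plasmids pH-mRuby2, pL-mWasabi, pU-eCFP, pM-TagRFP657) was grown 24 h in minimal SM medium with each Selleck FDA-approved drug at 10 µM in 384-well plates. Cells were fixed and imaged by high-content confocal microscopy. For each auxotrophic subpopulation (and the prototroph), a z-score gives the deviation from the DMSO vehicle-control population median.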

How did the “z-score of subpopulation abundance” value turn out when `C#CCN(C)Cc1ccccc1` [Pargyline hydrochloride] was run?
Its value is 0.1.

Which “z-score of subpopulation abundance” value does the source give for `O=C(O)Cc1ccccc1Nc1c(Cl)cccc1Cl` [Diclofenac Sodium] here?
Its value is -0.38.

For `O=C(Nc1ccc(Oc2ccc(Cl)cc2)c(Cl)c1)c1cc(I)cc(I)c1O` [Rafoxanide], which “z-score of subpopulation abundance” value is on record?
Its value is 0.01.

Which “z-score of subpopulation abundance” value does the source give for `Cc1nc(C)c(Cl)c(O)c1Cl` [Clopidol] here?
The value was -0.36.

`O=c1ccn(C2CC(O)C(CO)O2)c(=O)[nH]1` (stereo not given) [2-deoxyuridine] was tested. Which “z-score of subpopulation abundance” value did it give?
The value was 0.04.

How did the “z-score of subpopulation abundance” value turn out when `CN1CCCN=C1/C=C/c1cccs1` [Pyrantel Pamoate] was run?
The value was -0.17.

For `OC(CCN1CCCCC1)(c1ccccc1)C1CCCCC1` (stereo not given) [Trihexyphenidyl hydrochloride], which “z-score of subpopulation abundance” value is on record?
The value was -0.13.

`CO[C@H]1C[C@@H]2CC[C@@H](C)[C@@](O)(O2)C(=O)C(=O)N2CCCC[C@H]2C(=O)O[C@H]([C@H](C)C[C@@H]2CC[C@@H](OC(=O)C(C)(CO)CO)[C@H](OC)C2)CC(=O)[C@H](C)/C=C(\C)[C@@H](O)[C@@H](OC)C(=O)[C@H](C)C[C@H](C)/C=C/C=C/C=C/1C` was tested. Which “z-score of subpopulation abundance” value did it give?
The value was 31.6.

For `COc1ccc(-c2nc3cc(C4=NNC(=O)CC4C)ccc3[nH]2)cc1` (stereo not given) [Pimobendan], which “z-score of subpopulation abundance” value is on record?
The value was 1.6.

For `Cc1onc(-c2c(F)cccc2Cl)c1C(=O)N[C@@H]1C(=O)N2[C@@H]1SC(C)(C)[C@@H]2C(=O)O` [Flucloxacillin sodium], which “z-score of subpopulation abundance” value is on record?
Its value is -0.68.

With `NC(=O)Cc1cccc(C(=O)c2ccccc2)c1N` [Nepafenac] as the compound, how does the “z-score of subpopulation abundance” value read?
The value was 0.1.

Which “z-score of subpopulation abundance” value does the source give for `CC(C)[C@H](N)C(=O)OCCOCn1cnc2c(=O)nc(N)[nH]c21` [Valaciclovir HCl] here?
The value was -0.14.

`CN(C)CC/C=C1/c2ccccc2Sc2ccc(Cl)cc21` [Chlorprothixene] was tested. Which “z-score of subpopulation abundance” value did it give?
The value was -0.55.

Which “z-score of subpopulation abundance” value does the source give for `O=C(c1ccc(F)cc1)C1CCN(CCn2c(=O)[nH]c3ccccc3c2=O)CC1` [Ketanserin] here?
The value was 0.5.

For `CC(Cc1ccc(O)c(O)c1)C(C)Cc1ccc(O)c(O)c1` (stereo not given) [Nordihydroguaiaretic acid (NDGA)], which “z-score of subpopulation abundance” value is on record?
The value was -0.44.

With `CCN(CC)C(=O)[C@@]1(c2ccccc2)C[C@H]1CN` [Levomilnacipran Hydrochloride] as the compound, how does the “z-score of subpopulation abundance” value read?
Its value is -0.66.

With `O=C1CC2(CCCC2)CC(=O)N1CCCCN1CCN(c2ncccn2)CC1` [Buspirone HCl] as the compound, how does the “z-score of subpopulation abundance” value read?
The value was 0.74.

With `C#C[C@]1(OC(C)=O)CC[C@H]2[C@@H]3CCC4=C[C@@H](OC(C)=O)CC[C@@H]4[C@H]3CC[C@@]21C` [Ethynodiol diacetate] as the compound, how does the “z-score of subpopulation abundance” value read?
The value was 0.38.

With `O=S1(=O)CCN(CN2CCS(=O)(=O)NC2)CN1` [Taurolidine] as the compound, how does the “z-score of subpopulation abundance” value read?
Its value is -0.55.

Which “z-score of subpopulation abundance” value does the source give for `CCOc1ccc2ccccc2c1C(=O)N[C@@H]1C(=O)N2[C@@H]1SC(C)(C)[C@@H]2C(=O)O` [Nafcillin Sodium] here?
The value was -0.09.

With `COC(=O)C1=C(C)NC(C)=C(C(=O)OC(C)(C)CN(C)CCC(c2ccccc2)c2ccccc2)C1c1cccc([N+](=O)[O-])c1` (stereo not given) [Lercanidipine hydrochloride] as the compound, how does the “z-score of subpopulation abundance” value read?
Its value is -0.22.

How did the “z-score of subpopulation abundance” value turn out when `O=C(O)c1cccnc1Nc1cccc(C(F)(F)F)c1` [Niflumic acid] was run?
The value was -0.43.

How did the “z-score of subpopulation abundance” value turn out when `CCS(=O)(=O)CCn1c([N+](=O)[O-])cnc1C` [Tinidazole] was run?
Its value is -0.4.

For `Cc1c(-c2ccccc2)oc2c(C(=O)OCCN3CCCCC3)cccc2c1=O` [Flavoxate HCl], which “z-score of subpopulation abundance” value is on record?
The value was 1.01.

`COc1ccccc1OCC(O)CN1CCN(CC(=O)Nc2c(C)cccc2C)CC1` (stereo not given) [Ranolazine 2HCl] was tested. Which “z-score of subpopulation abundance” value did it give?
The value was -0.5.

With `CC(=O)OCC1=C(C(=O)O)N2C(=O)[C@@H](NC(=O)CSc3ccncc3)[C@H]2SC1` [Cephapirin Benzathine] as the compound, how does the “z-score of subpopulation abundance” value read?
The value was -0.55.

`CO/N=C(\C(=O)N[C@@H]1C(=O)N2C(C(=O)[O-])=C(C[n+]3cccc4c3CCC4)CS[C@H]12)c1csc(N)n1` [Cefpirome sulfate] was tested. Which “z-score of subpopulation abundance” value did it give?
Its value is 0.23.

`CCCc1nn(C)c2c(=O)[nH]c(-c3cc(S(=O)(=O)N4CCN(C)CC4)ccc3OCC)nc12` [Sildenafil Citrate] was tested. Which “z-score of subpopulation abundance” value did it give?
The value was -0.32.

How did the “z-score of subpopulation abundance” value turn out when `N/C(=N\N=C\c1ccc(Cl)cc1)N/N=C/c1ccc(Cl)cc1` [Robenidine Hydrochoride] was run?
The value was 18.1.

For `Cc1ccc(Sc2ccccc2N2CCNCC2)c(C)c1`, which “z-score of subpopulation abundance” value is on record?
The value was -0.16.

With `O=C(Nc1c(Cl)cncc1Cl)c1ccc(OC(F)F)c(OCC2CC2)c1` [Roflumilast] as the compound, how does the “z-score of subpopulation abundance” value read?
The value was -0.84.

With `O=C(O)CCC(=O)OC[C@@H](NC(=O)C(Cl)Cl)[C@H](O)c1ccc([N+](=O)[O-])cc1` [Chloramphenicol sodium succinate] as the compound, how does the “z-score of subpopulation abundance” value read?
Its value is 0.88.

How did the “z-score of subpopulation abundance” value turn out when `C[C@]12CC[C@@H]3c4ccc(O)cc4C[C@@H](CCCCCCCCC[S+]([O-])CCCC(F)(F)C(F)(F)F)[C@H]3[C@@H]1CC[C@@H]2O` (stereo not given in full) [Fulvestrant] was run?
The value was 1.35.

`CCOc1cc(N)c(Cl)cc1C(=O)NCC1CN(Cc2ccc(F)cc2)CCO1` (stereo not given) [Mosapride Citrate] was tested. Which “z-score of subpopulation abundance” value did it give?
The value was 1.04.

Which “z-score of subpopulation abundance” value does the source give for `CC(C(=O)O)c1ccc2c(c1)[nH]c1ccc(Cl)cc12` (stereo not given) [Carprofen] here?
Its value is 0.18.

Which “z-score of subpopulation abundance” value does the source give for `CC[C@@H]1/C=C(\C)C[C@H](C)C[C@H](OC)[C@H]2O[C@@](O)(C(=O)C(=O)N3CCCC[C@H]3C(=O)O[C@H](/C(C)=C/[C@@H]3CC[C@@H](O)[C@H](OC)C3)[C@H](C)[C@@H](O)CC1=O)[C@H](C)C[C@@H]2OC` [Ascomycin (FK520)] here?
Its value is 2.95.

Which “z-score of subpopulation abundance” value does the source give for `CCC[S+]([O-])c1ccc2[nH]c(NC(=O)OC)nc2c1` (stereo not given) [Albendazole Oxide] here?
Its value is -1.11.

With `CC[C@H](C)C[C@H](C)CCCCCCCCC(=O)N[C@H]1C[C@@H](O)[C@@H](NCCN)NC(=O)[C@@H]2[C@@H](O)CCN2C(=O)[C@H]([C@H](O)CCN)NC(=O)[C@H]([C@H](O)[C@@H](O)c2ccc(O)cc2)NC(=O)[C@@H]2C[C@@H](O)CN2C(=O)[C@H]([C@@H](C)O)NC1=O` [Caspofungin Acetate] as the compound, how does the “z-score of subpopulation abundance” value read?
Its value is 127.

For `C[C@H]1[C@H](NC(=O)/C(=N\OC(C)(C)C(=O)O)c2csc(N)n2)C(=O)N1S(=O)(=O)O` [Aztreonam], which “z-score of subpopulation abundance” value is on record?
The value was 0.34.

`c1cnc(N2CCN(Cc3ccc4c(c3)OCO4)CC2)nc1` [Piribedil] was tested. Which “z-score of subpopulation abundance” value did it give?
Its value is -0.28.
